About 670 (32%) of roughly 2,100 compounds were called active. Roughly 50% stayed inconclusive and do not appear here. The list shows a part of the results. Unmarked numbers belong to inactive results. Calls come from the whole dose curve; as a rule, active = well fitted inhibition curve with a large enough effect; inconclusive = small, poorly fitted or top-dose-only effect; inactive = no such curve, though single readings can be large or run the other way.
Assay: CMV-Luciferase Counterscreen for Inhibitors of ATXN expression; note: nearly all actives have a fitted effect of over 55% in size
Settings: HEK-293 CMV-luciferase reporter, luminescence, 24 h; series mostly up to 57.5 µM; activity change, negative = inhibition: at the top concentration
% is set by controls: 0 for no effect and ±100 for the full control effect; potency is the fitted concentration of half-maximal effect.

Row | Structure (SMILES) | activity change, negative = inhibition | Potency
1 | CN(C)CCNc1ccc(CO)c2sc3ccc(O)cc3c(=O)c12 |  | 0.631 µM (active)
2 | CN1CCN(c2ccc(S(=O)(=O)N3CCCCC3)cc2NC(=O)/C=C/c2ccc(Cl)c([N+](=O)[O-])c2)CC1 | -27% [at 11.4 µM] | 
3 | CC1CC(C)C[N+](=C2C=C(N3CCCC3)CC(C)(C)C2)C1 (stereo not given) |  | 0.794 µM (active)
4 | Cc1cc(C)c(C(=O)/C=C/c2ccc(C(C)C)cc2)c(=O)[nH]1 |  | 8.91 µM (active)
5 | Cc1ccc2nc(-c3ccccc3)nn2c1 |  | 2 µM (active)
6 | Cc1cc(Cl)c(C(=O)Nc2cccc(C(F)(F)F)c2)c(C)n1 |  | 17.8 µM (active)
7 | Cc1cc(OCc2nc(N)nc(N)c2-c2ccc(Cl)c(Cl)c2)ccc1[N+](=O)[O-] |  | 0.316 µM (active)
8 | COC(=O)[C@H]1C[C@H](OC(=O)NC2CC2)[C@@]2(O)CN(S(=O)(=O)c3ccc(C)cc3)CC2[C@H]1C(=O)OC (stereo not given in full) | 4.52% [at 11.4 µM] | 
9 | Clc1ccccc1C(c1ccccc1)(c1ccccc1)n1ccnc1 |  | 3.16 µM (active)
10 | C/C(=N\N=C(N)N)c1ccc(Cl)cc1Cl | -27.5% | 
11 | COC(=O)c1c(NC(=O)/C=C/C(=O)O)sc(C)c1-c1ccc(C(C)C)cc1 |  | 14.1 µM (active)
12 | Cc1[nH]n2c(=O)cc(C(C)(C)C)nc2c1-c1ccccc1 |  | 3.55 µM (active)
13 | Cc1ccc(S(=O)(=O)N2CCc3ccccc3CC2)cc1 |  | 0.794 µM (active)
14 | CC1(C)Cc2c(ccc3ccccc23)C2=C(C(=O)N3CCCC3)C(=O)C(=O)N21 | -5.36% | 
15 | COc1ccc2c(c1)CC(N1CCN(C)CC1)c1cc(OC)ccc1S2 (stereo not given) |  | 28.2 µM (active)
16 | COc1cc(Nc2ncc3c(n2)CCN(C(=O)Nc2ccc(C(C)C)cc2)C3)cc(OC)c1OC | -3.4% [at 11.4 µM] | 
17 | O=C(CCC(=O)Nc1ccc(Br)cc1)N/N=C/c1ccccc1O |  | 1.26 µM (active)
18 | O=S(=O)(c1ccc(Cl)cc1)N1CCN(Cc2ccc(O)c3ncccc23)CC1 |  | 8.91 µM (active)
19 | O=C(Nc1cccc(C(F)(F)F)c1)N1CCC(c2nc(-c3ccc(F)cc3)no2)CC1 |  | 11.2 µM (active)
20 | CN(C)CCCN(C(=O)c1ccc2c(c1)CCCC2)c1nc2cc3c(cc2s1)OCO3 | -9.48% | 
21 | N=c1c2c(n(Cc3cccc(Cl)c3)c3c1CCC3)CCCC2 |  | 3.16 µM (active)
22 | O=C(/C=C\c1ccccc1)NCC(=O)N/N=C/c1ccc(O)cc1O |  | 25.1 µM (active)
23 | Cc1cc(SCC(=O)NN)c2cc(Br)ccc2n1 | 0.829% | 
24 | CCn1c(C)cc(C(=O)CN2C(=O)c3ccccc3S2(=O)=O)c1C |  | 0.398 µM (active)
25 | Cc1cc(Oc2ccc(Cl)cc2)nc(-c2ccccn2)n1 | -22.3% | 

Reference: PubChem BioAssay AID1745847 (National Center for Advancing Translational Sciences (NCATS), 2022)
